PubChem BioAssay AID430 (Sanford-Burnham Center for Chemical Genomics, 2006)
Hit rate of the full screen: of about 63,000 compounds, about 1,100 (1.7%) were called active. Only a selection was taken, and actives are over-represented in it overall. Potency and affinity values are given separately. A number with no mark means an inactive call. Cut-off read from the data, not from the text of the source: active = cytotoxicity above about 50%; inactive = the rest.

Experiment: HPDE-C7 pancreatic duct cell viability loss – fluorescence, HTS (AID 430);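 note: cells exposed to compound for 48 hours before viability readout; 0% = vehicle and 100% = reference cytotoxic drug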
Settings: HPDE-C7 pancreatic duct cells viability, at 10 µM, stronger effect = higher value

Row | Compound | cytotoxicity
1 | COCc1cc(=O)[nH]c(Nc2nc3ccc(C)cc3o2)n1 | 51.7% (active)
2 | COc1ccc(OC)c(NC(=O)c2cc(-c3cc(Cl)ccc3O)n[nH]2)c1 | 12.2%
3 | CCCCNC(=O)CS(=O)Cc1nc(-c2cccc(C)c2)oc1C (stereo unspecified) | 0.4%
4 | CC(C)Cn1c(CN(C)Cc2ccccc2)nc2c1c(=O)n(C)c(=O)n2C | -6.6%
5 | O=C1c2ccccc2C(=O)N1CCSc1nnc(-c2ccco2)n1Cc1ccccc1 | 4.3%
6 | Clc1ccccc1-c1nnc2sc(-c3ccncc3)nn12 | -13.4%
7 | NS(=O)(=O)c1ccc(NC(=O)CSC2CCCCC2)cc1 | -4.6%
8 | N#Cc1ccc(CSc2nnc(-c3cnccn3)o2)cc1 | -3%
9 | CCN1CCN(C(=O)C2CCN(Cc3nc(-c4cccc(Cl)c4)oc3C)CC2)CC1 | 9.2%
10 | Cc1ccnc(NC(=O)C2CCN(S(=O)(=O)c3cccc4nsnc34)CC2)c1 | -8.3%
11 | Cc1cc(C)c2c(CC(=O)NCc3ccco3)coc2c1 | 4.1%
12 | CC(C)c1[nH]nc2c1C(c1cccnc1)C(C#N)=C(N)O2 (stereo unspecified) | -15.1%
13 | Cc1ccc(Cl)cc1NC(=O)CC(O)(C(F)(F)F)C(F)(F)F | 51.2% (active)
14 | O=C(CSc1nnc(-c2ccco2)c(-c2ccco2)n1)Nc1ccccc1 | 9.9%
15 | Cc1nnc(NC(=O)c2ccc(S(=O)(=O)N3CCCCCC3)cc2)o1 | 7.5%
16 | COCCn1c(SCC(=O)N2CCCc3ccccc32)nnc1-c1ccco1 | -4.5%
17 | N#Cc1cc(Oc2cccc3cccnc23)c(-n2nnc3ccccc32)cc1C#N | 63.7% (active)
18 | O=C(Nc1ccc(Cl)cn1)c1cccnc1 | 13%
19 | Cc1nnc(Nc2ccc(C(=O)NCCO)cc2)c2ccccc12 | 8.6%
20 | Cc1cc(C)c2ccc(C)[n+]([O-])c2c1O | -4.9%
21 | CSc1nc2ccc(NS(=O)(=O)c3ccc(Cl)s3)cc2s1 | 55.3% (active)

Row | Compound | cytotoxicity
22 | c1ccc(CCc2nc(-c3ccccn3)no2)cc1 | 6.2%
23 | CCOC(=O)CNS(=O)(=O)CCN1C(=O)c2ccccc2C1=O | -14.2%
24 | CCc1[nH]nc2c1C(c1ccc(Br)s1)C(C#N)=C(N)O2 (stereo unspecified) | -2.9%
25 | CCOC(=O)CC(=O)CSc1nc2c(c(C)c1C#N)CCC2 | 52.6% (active)
26 | COCc1nnc(NC(=O)c2ccc(S(=O)(=O)N(C)C3CCCCC3)cc2)o1 | 47.9%
27 | CCOC(=O)c1[nH]c(C)c(C(=O)NCc2ccccn2)c1C | -28.2%
28 | CCCCOc1ccccc1NC(=O)CC1Nc2ccccc2NC1=O (stereo unspecified) | -9.1%
29 | C=CCc1cc(C)ccc1OCC(O)CN1CCN(c2ccccc2)CC1 (stereo unspecified) | 22.9%
30 | CC(C)(C)c1cc(Br)ccc1OCC(=O)Nc1ncn[nH]1 | 21.9%
31 | CC1CCCN(c2ncnc3c2cnn3-c2ccccc2)C1 (stereo unspecified) | -9.4%
32 | O=C1c2ccccc2C(O)N1Cc1ccco1 (stereo unspecified) | -6.1%
33 | NC(=O)c1ccccc1NS(=O)(=O)Cc1ccc(Cl)cc1 | 0%
34 | CCc1nc2sc3c(c2c(=O)n1N)CCC3 | 1.2%
35 | CCOC(=O)C1CCN(Cc2ccc(O)c3ncccc23)CC1 | 60.3% (active)
36 | COC(=O)CC1=NC(=O)CS1 | 0.6%
37 | CCCCNC(=O)c1sc(=S)n2c1[nH]c(=O)c1ccccc12 | 70.3% (active)
38 | Cc1ccc(NC(=O)CSC2=C(C#N)C(c3ccco3)C3=C(CC(C)(C)CC3=O)N2)cc1 (stereo unspecified) | 57.2% (active)
39 | CO[C@H]1C[C@@H]2CC[C@@H](C)[C@@](O)(O2)C(=O)C(=O)N2CCCC[C@H]2C(=O)O[C@H]([C@H](C)C[C@@H]2CC[C@@H](O)[C@H](OC)C2)CC(=O)[C@H](C)C=C(C)[C@@H](O)[C@@H](OC)C(=O)[C@H](C)C[C@H](C)C=CC=CC=C1C | 81.1% (active)
40 | CCCN(CCC)S(=O)(=O)c1ccc(C(=O)Nc2nnc(-c3cc(OC)cc(OC)c3)o2)cc1 | 47.5%
41 | Cc1noc(C)c1COC(=O)CCN1c2ccccc2Sc2ccccc21 | -8%
42 | CC(C)CC(=O)Nc1ccccc1N1CCCC1 | -9.5%

Row | Compound | cytotoxicity
43 | O=C(NCCCn1ccnc1)c1cn(-c2ccccc2)nc1-c1ccccc1 | -1.6%
44 | CCCc1nn(C)c2c1C(c1cccnc1)C(C#N)=C(N)O2 (stereo unspecified) | 3.9%
45 | COC(=O)c1[nH]c2c(c1C)C(=O)CC(c1cc(OC)ccc1OC)C2 (stereo unspecified) | 31.5%
46 | CCN1CCN(c2ncc(C(=O)Nc3c(F)cc(F)cc3Br)c3ccccc23)CC1 | 18.4%
47 | Fc1ccc(-c2nnc(-c3ccc(Cl)cc3Cl)o2)cc1 | 1.1%
48 | CCCCOc1ccc(C(=O)N2CCC(C)CC2)cc1 | -20.7%
49 | O=C(CSc1nc2ccccc2s1)Nc1ncccn1 | -3.2%
50 | Cn1c(N2CCN(c3ccccn3)CC2)nc2c1c(=O)n(Cc1ccccc1Cl)c(=O)n2C | -12.8%
51 | COc1ccc(NC(=O)c2ccc(Cl)c(S(=O)(=O)N3CCc4ccccc4C3)c2)cn1 | 86.5% (active)
52 | C=CCNc1nc(-c2cccc(OC)c2O)nc2ccccc12 | -3%
53 | CCOC(=O)C(C)Oc1cccc2c(=O)n(CC(=O)N3CCN(C(=O)OCC)CC3)ccc12 (stereo unspecified) | -8.4%
54 | CN(C)CCNc1nc(-c2ccco2)c2c(c1C#N)CC(C)(C)OC2 | 2.7%
55 | O=C(O)CSc1cccc2cccnc12 | -7.9%
56 | COc1cc2oc(=O)c(Br)c(C)c2c(OC)c1OC | -8.6%
57 | Cc1ccccc1C(=O)N1CCN(c2ccc(NC(=O)c3ccco3)cc2Cl)CC1 | 11.7%
58 | O=C(O)c1cccc(Nc2nc(N3CCOCC3)nc(N3CCOCC3)n2)c1 | -10%
59 | CCC(=O)N1CC23C=CC(CC2CC12CCCCC2)O3 (stereo unspecified) | -6.8%
60 | O=C1CC(c2ccccc2)Sc2ccccc2N1 (stereo unspecified) | -15%
61 | Cc1ccc(-c2cc(-c3ccccc3)c(C#N)c(N)n2)o1 | 29.8%
